TTR transcr act: activators of transthyretin transcription. SH-SY5Y TTR promoter Gaussia luciferase, luminescence; 100% = recombinant luciferase protein wells. activation, % at 16.7 µM. 92,000 compounds, 1.3% hits. AID 1117267;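 active means activation above the mean of all tested compounds plus 3 SD, cut at about 9.5% in these data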;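 further: cells exposed to compounds for one day before reading; 0% = median of all test compound wells on the plate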
HuH7 TTR inh: counter-screen for TTR activators: TTR transcription inhibitors in HuH7 cells | shares compounds with TTR transcr act | HuH7 TTR promoter-Gaussia luciferase reporter, luminescence | inhibition, % at 16.7 µM | 1,100 compounds, 4% hits | AID 1117279;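 active means average inhibition above the solvent-only control wells' mean plus 3 SD, cut at about 15% in these data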;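 further: 0% = cells with DMSO only and 100% = cells with inhibitor control FD; inhibitors lower well luminescence so higher value means more inhibition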
TTR act confirm: confirmation of human transthyretin transcription activators | shares compounds with TTR transcr act | SHSY5Y TTR promoter Gaussia luciferase, luminescence; 100% = purified Lucia enzyme wells, no cells | activation, % at 16.7 µM | 1,100 tested, under 10 active;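 active means mean activation above a set limit taken from the earlier primary screen, cut at about 11% in these data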;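 further: 0% = DMSO-treated cells and 100% = recombinant Lucia luciferase without cells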
Numbers without * were called inactive. The full list was thinned out, with hits kept by preference.

SMILES	TTR transcr act	others
Cn1ccc2c(-c3ccc(C(C)(C)C)cc3)cc3c(c21)C1CCC3C1 (centres undefined)	-1
CN(C)[C@@H]1CCN(c2ccc3c(c2)O[C@H]2CCN(C2)S3(=O)=O)C1	0
O=C(NC(=S)Nc1ccccc1Cl)c1csnn1	13*	HuH7 TTR inh=-12;TTR act confirm=0
CCOc1cc(/C=C(\C#N)C(=O)NCC2CCCO2)ccc1O (centres undefined)	6
CCOC(CCNC(=O)c1cn(-c2cccc(C)n2)cn1)OCC	1
O=C(O)C1(C(=O)O)CCCC1	2
O=C(COC(=O)CCSc1ccccc1Cl)Nc1ccc(F)cc1F	10.0*	HuH7 TTR inh=-6;TTR act confirm=3
CCCCNS(=O)(=O)CC1NCCc2ccccc21 (centres undefined)	-1
Cc1cc(C)nc(NC(=S)N2CCN(c3ccc(Cl)c(Cl)c3)CC2)c1	-2
Cc1nc2sc(C(c3ccccc3)N3CC(C)OC(C)C3)c(O)n2n1 (centres undefined)	-1
CCOC(=O)[C@@H]1[C@H]2COc3ccc(Br)cc3[C@@H]2N2C(=O)N(c3ccc(F)cc3)C(=O)[C@@]12C	16*	HuH7 TTR inh=-34;TTR act confirm=0
CN(Cc1ccccc1)C(=O)OCc1cn(Cc2c(F)cccc2F)nn1	-1
Fc1cccc(CNC2CCC23CCC(c2ccccc2)CC3)c1 (centres undefined)	0
O=C(CCN1CCOCC1)c1ccc(N2CCCCC2)cc1	10.0*	HuH7 TTR inh=-9;TTR act confirm=0
Cc1ccc(CN2CCCCC(NC(=O)c3cccc(F)c3)C2=O)cc1 (centres undefined)	1
COC(=O)[C@]12C[C@H](CC(=O)N3CCN(C(=O)C4CC4)CC3)C(=O)N(Cc3ccc(Cl)cc3Cl)C1=C[C@H](C(C)(C)C)O[C@@H]2C	1
O=C1OCC(O)=C1Cc1ccccc1	5
c1ccc(CCNc2ccc3nncn3n2)cc1	5
O=S(=O)(CC1NCCc2ccccc21)NCc1ccc(F)cc1 (centres undefined)	1
CN1CCN(Cc2cccc(Oc3ccccc3)c2)CC1	18*	HuH7 TTR inh=-4;TTR act confirm=-1
O=C1C2C3C=CC(C3)C2C(=O)N1c1nccs1 (centres undefined)	15*	HuH7 TTR inh=-6;TTR act confirm=0
CCc1c(C(=O)C(C)O)c2n3c1CCC[C@@H]3CC2 (some centres undefined)	1
CN(Cc1ccccc1)C(=O)Cn1cccc1C(=O)c1ccccc1	-1
Cc1cccc(/C(N)=N/OC(=O)Cc2cccc3ccccc23)c1	2
CCOC(=O)[C@@H]1[C@H]2COc3ccc(Br)cc3[C@@H]2N2C(=O)N(c3ccc(Cl)cc3)C(=O)[C@@]12C	0
SMILES	TTR transcr act	others
CC1=C(C)[N+](=O)C2CCCCC2N1[O-] (centres undefined)	13*	HuH7 TTR inh=-6;TTR act confirm=0
Cc1ccnc(NC(=S)N2CCC(Nc3cccc(C(F)(F)F)c3)CC2)c1	5
O=c1[nH]c2ccccc2nc1NCc1ccccc1	-2
CCOC(=O)C1CCN(C(=O)COc2ccc3c(c2)OCO3)CC1	0
Cc1ccc(C)c(OCC(=O)O/N=C(\N)c2cccnc2)c1	1
C=CCN1CC(COCCCC)Oc2ccc(Cl)cc2S1(=O)=O (centres undefined)	5
COCCOC(=O)N(C)C[C@@H]1OCCCC[C@H](C)Oc2ccc(NC(=O)Nc3ccccc3)cc2C(=O)N([C@@H](C)CO)C[C@H]1C	2
O=c1ccc(=O)n(-c2ccccc2)[nH]1	1
Cc1ccccc1CN1N=C(/C=C/c2ccccc2)CCC1=O	2
CCC(C)C(=O)Nc1ccc(OC)cc1OC (centres undefined)	1
COc1cccc(Cn2cc(COC(=O)NCC(C)C)nn2)c1	0
Cn1cccc1CC(=O)N/N=C/C=C/c1ccccc1	4
O=C(CN1C(=O)C2CC=CCC2C1=O)N1CCN(c2ccc([N+](=O)[O-])cc2)CC1 (centres undefined)	-1
CCOC(=O)N1CCN(C(=O)C[C@H]2C(=O)N(Cc3ccc(OC)cc3)C3=CCCCC[C@@]32C(=O)OC)CC1	-1
Cc1c(C(=O)O)cnc2cc(-c3ccc(Cl)cc3)nn12	-1
O=C(CSc1nnc(-c2cccc(F)c2)o1)NC1CCCC1	-1
C[C@@H]1CN([C@H](C)CO)C(=O)CCCn2nncc2CO[C@H]1CN(C)C(=O)c1cc(-c2ccccc2)on1	3
CCOC(=O)CCCCC(=O)NC(CO)C(=O)NC (centres undefined)	9.9*	HuH7 TTR inh=-5;TTR act confirm=0
CCN1CCCCC(NC(C)=O)C1=O (centres undefined)	0
N#CC1=C(N)NC(=S)C(C(N)=O)C1c1ccccc1F (centres undefined)	12*	HuH7 TTR inh=-25;TTR act confirm=0
CCOC(=O)C(NC(=O)NCc1cccc(C(F)(F)F)c1)(OCC)C(F)(F)F (centres undefined)	0
CCCC1CCC2(CC1)CCC2OC(=O)Nc1ccccc1C (centres undefined)	7
Brc1ccc(-c2csc(N3CCNCC3)n2)cc1	1
C[C@H]1[C@@H](OC(=O)NC2CCCCC2)CC[C@@]23CCCN2C(=O)CCC[C@@H]13	1
O=C(c1ccccc1)c1cccn1CC(=O)N1CCCCCC1	10*	HuH7 TTR inh=-11;TTR act confirm=0
SMILES	TTR transcr act	others
S=c1[nH]nc(-c2ccncc2)n1/N=C/C=C/c1ccccc1	5
Cc1ccccc1C(=O)NC1CCCCN(C(C)C)C1=O (centres undefined)	1
OC(c1ccccc1)(c1ccccc1)c1cnc2ccccn12	-1
O=C(CSc1nnc(-c2ccccc2)o1)NCC1CCCCC1	12*	HuH7 TTR inh=-6;TTR act confirm=-1
COc1ccc(NC(=O)C(F)(OC)C(F)(F)F)c(OC)c1 (centres undefined)	14*	HuH7 TTR inh=-8;TTR act confirm=1
CCCCOc1ccc(NC(=O)CN2CCN(CC)CC2)cc1	24*	HuH7 TTR inh=-9;TTR act confirm=1
O=C(O)c1cc([N+](=O)[O-])cc2ccccc12	15*	HuH7 TTR inh=-1;TTR act confirm=0
COC(=O)[C@]12C[C@H](CC(=O)NCc3ccccc3)C(=O)N(Cc3ccc(Cl)cc3Cl)C1=C[C@H](C(C)C)O[C@@H]2C1CC1	-3
CCN(CC)CCNS(=O)(=O)c1ccc2[nH]cc(C(=O)O)c(=O)c2c1	0
CCCCCNC(=O)C(C)Sc1ccc(Cl)cc1 (centres undefined)	2
Cc1cn([C@H]2C[C@H](O)[C@@H](CNCc3ccc(N4CCN(C)CC4)cc3F)O2)c(=O)[nH]c1=O	3
CCN1C(=O)c2cccc3c(S(=O)(=O)N4CCC(C)CC4)ccc1c23	0
COC(=O)c1sccc1NC(=O)Nc1cc(C)cc(C)c1	-2
O=C(O)CC1(C(=O)O)CCCC1	-2
CC(=O)c1cccc(N(CC(=O)Nc2ccccc2F)S(C)(=O)=O)c1	2
CCOC(=O)CCCCCCCCC(=O)Nc1ccc(-n2[nH]c(=O)cc2C)cc1	2

From PubChem
